# Key:
# Assay in all cases: SPOT peptide array binding signal intensity (averaged, normalized) (arbitrary units (background-subtracted, floor 0; scale differs between SH3 domains)); higher = stronger binding of the SH3 domain to the peptide
# AgAbp1 = molecular target: AgAbp1
# Summary of the method: (§1)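 To measure binding, SH3 domains from four yeast species were fused to GST, expressed in E. coli BL21(DE3) and purified on glutathione Sepharose. Each domain was incubated at 10 μg/ml overnight at 4°C on cellulose membranes with synthetic 15-mer peptides whose cysteines were replaced by serines. Anti-GST antibody, an HRP anti-mouse secondary and luminol were used for detection, and images were quantified with Genespotter. Reported binding signal is normalized, background-subtracted spot intensity averaged over replicates, in arbitrary units that differ between domains.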
# AgBbc1 = molecular target: AgBbc1
# Summary of the method: as §1
# AgBem1-D1 = molecular target: AgBem1-D1
# Summary of the method: as §1
# AgBzz1-D1 = molecular target: AgBzz1-D1
# Summary of the method: as §1
# AgBzz1-D2 = molecular target: AgBzz1-D2
# Summary of the method: as §1
# AgCyk3 = molecular target: AgCyk3
# Summary of the method: as §1
# AgFus1 = molecular target: AgFus1
# Summary of the method: as §1
# AgHof1 = molecular target: AgHof1
# Summary of the method: as §1
# AgHse1 = molecular target: AgHse1
# Summary of the method: as §1
# AgLsb1 = molecular target: AgLsb1
# Summary of the method: as §1
# AgLsb4 = molecular target: AgLsb4
# Summary of the method: as §1
# AgMyo5 = molecular target: AgMyo5
# Summary of the method: as §1
# AgNbp2 = molecular target: AgNbp2
# Summary of the method: as §1
# AgRvs167 = molecular target: AgRvs167
# Summary of the method: as §1
# AgSho1 = molecular target: AgSho1
# Summary of the method: as §1
# AgSla1-D1-D2 = molecular target: AgSla1-D1-D2
# Summary of the method: as §1
# AgSla1-D3 = molecular target: AgSla1-D3
# Summary of the method: as §1
# CaAbp1-D1 = molecular target: CaAbp1-D1
# Summary of the method: as §1
# CaAbp1-D2 = molecular target: CaAbp1-D2
# Summary of the method: as §1
# CaBbc1 = molecular target: CaBbc1
# Summary of the method: as §1
# CaBem1-D1 = molecular target: CaBem1-D1
# Summary of the method: as §1
# CaBzz1-D1 = molecular target: CaBzz1-D1
# Summary of the method: as §1
# CaBzz1-D2 = molecular target: CaBzz1-D2
# Summary of the method: as §1
# CaCyk3 = molecular target: CaCyk3
# Summary of the method: as §1
# CaFus1 = molecular target: CaFus1
# Summary of the method: as §1
# CaHof1 = molecular target: CaHof1
# Summary of the method: as §1
# CaHse1 = molecular target: CaHse1
# Summary of the method: as §1
# CaLsb1 = molecular target: CaLsb1
# Summary of the method: as §1
# CaLsb4 = molecular target: CaLsb4
# Summary of the method: as §1
# CaMyo5 = molecular target: CaMyo5
# Summary of the method: as §1
# CaNbp2 = molecular target: CaNbp2
# Summary of the method: as §1
# CaRvs167 = molecular target: CaRvs167
# Summary of the method: as §1
# CaRvs167-3 = molecular target: CaRvs167-3
# Summary of the method: as §1
# CaSho1 = molecular target: CaSho1
# Summary of the method: as §1
# CaSla1-D1-D2 = molecular target: CaSla1-D1-D2
# Summary of the method: as §1
# CaSla1-D3 = molecular target: CaSla1-D3
# Summary of the method: as §1
# ScAbp1 = molecular target: ScAbp1
# Summary of the method: as §1
# ScBbc1 = molecular target: ScBbc1
# Summary of the method: as §1
# ScBem1-D1 = molecular target: ScBem1-D1
# Summary of the method: as §1
# ScBzz1-D1 = molecular target: ScBzz1-D1
# Summary of the method: as §1
# ScBzz1-D2 = molecular target: ScBzz1-D2
# Summary of the method: as §1
# ScCyk3 = molecular target: ScCyk3
# Summary of the method: as §1
# ScFus1 = molecular target: ScFus1
# Summary of the method: as §1
# ScHof1 = molecular target: ScHof1
# Summary of the method: as §1
# ScHse1 = molecular target: ScHse1
# Summary of the method: as §1
# ScLsb1 = molecular target: ScLsb1
# Summary of the method: as §1
# ScLsb2 = molecular target: ScLsb2
# Summary of the method: as §1
# ScLsb3 = molecular target: ScLsb3
# Summary of the method: as §1
# ScLsb4 = molecular target: ScLsb4
# Summary of the method: as §1
# ScMyo3 = molecular target: ScMyo3
# Summary of the method: as §1
# ScMyo5 = molecular target: ScMyo5
# Summary of the method: as §1
# ScNbp2 = molecular target: ScNbp2
# Summary of the method: as §1
# ScPex13 = molecular target: ScPex13
# Summary of the method: as §1
# ScRvs167 = molecular target: ScRvs167
# Summary of the method: as §1
# ScSho1 = molecular target: ScSho1
# Summary of the method: as §1
# ScSla1-D1-D2 = molecular target: ScSla1-D1-D2
# Summary of the method: as §1
# ScSla1-D3 = molecular target: ScSla1-D3
# Summary of the method: as §1
# SpAbp1-D1 = molecular target: SpAbp1-D1
# Summary of the method: as §1
# SpBbc1 = molecular target: SpBbc1
# Summary of the method: as §1
# SpBzz1-D1 = molecular target: SpBzz1-D1
# Summary of the method: as §1
# SpBzz1-D2 = molecular target: SpBzz1-D2
# Summary of the method: as §1
# SpCyk3 = molecular target: SpCyk3
# Summary of the method: as §1
# SpHof1 = molecular target: SpHof1
# Summary of the method: as §1
# SpHof1-2 = molecular target: SpHof1-2
# Summary of the method: as §1
# SpHof1-3 = molecular target: SpHof1-3
# Summary of the method: as §1
# SpHse1 = molecular target: SpHse1
# Summary of the method: as §1
# SpLsb1 = molecular target: SpLsb1
# Summary of the method: as §1
# SpLsb4 = molecular target: SpLsb4
# Summary of the method: as §1
# SpMyo1 = molecular target: SpMyo1
# Summary of the method: as §1
# SpNbp2 = molecular target: SpNbp2
# Summary of the method: as §1
# SpPex13 = molecular target: SpPex13
# Summary of the method: as §1
# SpRvs167 = molecular target: SpRvs167
# Summary of the method: as §1
# SpSla1-D1-D2 = molecular target: SpSla1-D1-D2
# Summary of the method: as §1
# SpSla1-D3 = molecular target: SpSla1-D3
# Summary of the method: as §1
binder,measurement,setting,value
LTRRFPFLFPFDTRM,SPOT peptide array binding signal intensity,AgAbp1,4
same,SPOT peptide array binding signal intensity,AgBbc1,≤ 0
same,SPOT peptide array binding signal intensity,AgBem1-D1,47
same,SPOT peptide array binding signal intensity,AgBzz1-D1,13
same,SPOT peptide array binding signal intensity,AgBzz1-D2,27
same,SPOT peptide array binding signal intensity,AgCyk3,1
same,SPOT peptide array binding signal intensity,AgFus1,198
same,SPOT peptide array binding signal intensity,AgHof1,43.5
same,SPOT peptide array binding signal intensity,AgHse1,1430
same,SPOT peptide array binding signal intensity,AgLsb1,1.75
same,SPOT peptide array binding signal intensity,AgLsb4,18
same,SPOT peptide array binding signal intensity,AgMyo5,1.5
same,SPOT peptide array binding signal intensity,AgNbp2,36
same,SPOT peptide array binding signal intensity,AgRvs167,3.33
same,SPOT peptide array binding signal intensity,AgSho1,21
same,SPOT peptide array binding signal intensity,AgSla1-D1-D2,25.5
same,SPOT peptide array binding signal intensity,AgSla1-D3,4
same,SPOT peptide array binding signal intensity,CaAbp1-D1,573
same,SPOT peptide array binding signal intensity,CaAbp1-D2,155
same,SPOT peptide array binding signal intensity,CaBbc1,3.25
same,SPOT peptide array binding signal intensity,CaBem1-D1,7
same,SPOT peptide array binding signal intensity,CaBzz1-D1,40
same,SPOT peptide array binding signal intensity,CaBzz1-D2,12.5
same,SPOT peptide array binding signal intensity,CaCyk3,8
same,SPOT peptide array binding signal intensity,CaFus1,1040
same,SPOT peptide array binding signal intensity,CaHof1,0.5
same,SPOT peptide array binding signal intensity,CaHse1,83.5
same,SPOT peptide array binding signal intensity,CaLsb1,≤ 0
same,SPOT peptide array binding signal intensity,CaLsb4,9.5
same,SPOT peptide array binding signal intensity,CaMyo5,13.8
same,SPOT peptide array binding signal intensity,CaNbp2,249
same,SPOT peptide array binding signal intensity,CaRvs167,10.2
same,SPOT peptide array binding signal intensity,CaRvs167-3,43.2
same,SPOT peptide array binding signal intensity,CaSho1,892
same,SPOT peptide array binding signal intensity,CaSla1-D1-D2,30.5
same,SPOT peptide array binding signal intensity,CaSla1-D3,20
same,SPOT peptide array binding signal intensity,ScAbp1,39
same,SPOT peptide array binding signal intensity,ScBbc1,0.5
same,SPOT peptide array binding signal intensity,ScBem1-D1,14
same,SPOT peptide array binding signal intensity,ScBzz1-D1,10
same,SPOT peptide array binding signal intensity,ScBzz1-D2,10
same,SPOT peptide array binding signal intensity,ScCyk3,374
same,SPOT peptide array binding signal intensity,ScFus1,289
same,SPOT peptide array binding signal intensity,ScHof1,0.5
same,SPOT peptide array binding signal intensity,ScHse1,1600
same,SPOT peptide array binding signal intensity,ScLsb1,≤ 0
same,SPOT peptide array binding signal intensity,ScLsb2,≤ 0
same,SPOT peptide array binding signal intensity,ScLsb3,27.5
same,SPOT peptide array binding signal intensity,ScLsb4,≤ 0
same,SPOT peptide array binding signal intensity,ScMyo3,2.5
same,SPOT peptide array binding signal intensity,ScMyo5,1.5
same,SPOT peptide array binding signal intensity,ScNbp2,128
same,SPOT peptide array binding signal intensity,ScPex13,≤ 0
same,SPOT peptide array binding signal intensity,ScRvs167,14.3
same,SPOT peptide array binding signal intensity,ScSho1,335
same,SPOT peptide array binding signal intensity,ScSla1-D1-D2,7
same,SPOT peptide array binding signal intensity,ScSla1-D3,7.5
same,SPOT peptide array binding signal intensity,SpAbp1-D1,195
same,SPOT peptide array binding signal intensity,SpBbc1,≤ 0
same,SPOT peptide array binding signal intensity,SpBzz1-D1,53.5
same,SPOT peptide array binding signal intensity,SpBzz1-D2,≤ 0
same,SPOT peptide array binding signal intensity,SpCyk3,11.5
same,SPOT peptide array binding signal intensity,SpHof1,72.5
same,SPOT peptide array binding signal intensity,SpHof1-2,11.5
same,SPOT peptide array binding signal intensity,SpHof1-3,1320
same,SPOT peptide array binding signal intensity,SpHse1,1740
same,SPOT peptide array binding signal intensity,SpLsb1,≤ 0
same,SPOT peptide array binding signal intensity,SpLsb4,≤ 0
same,SPOT peptide array binding signal intensity,SpMyo1,7
same,SPOT peptide array binding signal intensity,SpNbp2,69
same,SPOT peptide array binding signal intensity,SpPex13,14
same,SPOT peptide array binding signal intensity,SpRvs167,2.17
same,SPOT peptide array binding signal intensity,SpSla1-D1-D2,2.5
same,SPOT peptide array binding signal intensity,SpSla1-D3,5
TKFRISLGLPVGAIM,SPOT peptide array binding signal intensity,SpBzz1-D2,5
same,SPOT peptide array binding signal intensity,SpCyk3,55
same,SPOT peptide array binding signal intensity,SpHof1,183
same,SPOT peptide array binding signal intensity,SpHof1-2,78.2
same,SPOT peptide array binding signal intensity,SpHof1-3,760
same,SPOT peptide array binding signal intensity,SpHse1,664
same,SPOT peptide array binding signal intensity,SpLsb1,35.5
same,SPOT peptide array binding signal intensity,SpLsb4,100
same,SPOT peptide array binding signal intensity,SpMyo1,20.5
same,SPOT peptide array binding signal intensity,SpNbp2,1390
same,SPOT peptide array binding signal intensity,SpPex13,239
same,SPOT peptide array binding signal intensity,SpRvs167,39.2
same,SPOT peptide array binding signal intensity,SpSla1-D1-D2,6
same,SPOT peptide array binding signal intensity,SpSla1-D3,51.5
